# About 79,000 compounds went through this panel and 15% of them were active in at least one assay; those are over-represented in the sample as a whole. A number with no mark means an inactive call. Activity calls are given as the source filed them. No stated cut-off is given here; in the data, active means growth inhibition above about 70%; inactive means the rest.
# Key:
# [1] = NCI Yeast Anticancer Drug Screen. Data for the wt1 strain (AID 149);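 further: 0% = growth of vehicle-treated wt1 cultures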; conditions: S. cerevisiae wt1 strain (SPY 50644) growth inhibition, stronger effect = higher value
# Outline: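 Growth inhibition read against vehicle controls after compound exposure of the wt1 yeast strain.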
# [2] = NCI Yeast Anticancer Drug Screen. Data for the rad50EPP+ strain (AID 151);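 further: 0% = growth of vehicle-treated control cultures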; conditions: S. cerevisiae rad50 mutant strain, stronger effect = higher value
# Outline: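 Measured: growth inhibition of rad50EPP+ yeast. Reference: vehicle-treated controls. Screen uses strains with defined genetic alterations in DNA damage repair or cell cycle control.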
# [3] = NCI Yeast Anticancer Drug Screen. Data for the mgt1 strain (AID 153); conditions: S. cerevisiae mgt1 mutant growth inhibition, stronger effect = higher value
# Outline: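 Compounds were applied to mgt1 mutant yeast, and growth was then compared against vehicle-treated control cultures to give percent inhibition.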
# [4] = NCI Yeast Anticancer Drug Screen. Data for the rad50 strain (AID 155);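 further: 0% = growth of vehicle-only cultures of the same strain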; conditions: S. cerevisiae rad50 strain growth inhibition, stronger effect = higher value
# Outline: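 Readout: growth inhibition relative to vehicle-treated cultures. Compound exposure was carried out in a genetically defined yeast strain deficient in DNA damage repair.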
# [5] = NCI Yeast Anticancer Drug Screen. Data for the mec2-1 strain (AID 157); conditions: S. cerevisiae mec2-1 strain, stronger effect = higher value
# Outline: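 Compounds were applied to mec2-1 yeast cells. Their growth was then compared with that of vehicle-treated cultures to give growth inhibition.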
# [6] = NCI Yeast Anticancer Drug Screen. Data for the rad14 strain (AID 159);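 further: 0% = growth of vehicle-treated control cultures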; conditions: S. cerevisiae rad14 strain growth inhibition, stronger effect = higher value
# Outline: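 Growth inhibition vs vehicle controls; genetically altered yeast strain (DNA damage repair defect) treated with test compounds.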
# [7] = NCI Yeast Anticancer Drug Screen. Data for the sgs1 mgt1 strain (AID 161);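 further: 0% = growth of cultures given vehicle only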; conditions: S. cerevisiae sgs1 mgt1 strain, stronger effect = higher value
# Outline: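 Compounds are added to genetically altered yeast, and growth is compared with cultures given vehicle alone to give percent inhibition.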
# [8] = NCI Yeast Anticancer Drug Screen. Data for the CLN2oe strain (AID 163);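 further: 0% = growth of vehicle-only control cultures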; conditions: S. cerevisiae CLN2oe strain, stronger effect = higher value
# Outline: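 Cells of an engineered yeast line with disturbed cell-cycle regulation are treated with compound. Inhibition of growth is then calculated relative to the vehicle-treated reference.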
# [9] = NCI Yeast Anticancer Drug Screen. Data for the cln2 rad14 strain (AID 165);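 further: 0% = growth equal to vehicle treated cultures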; conditions: S. cerevisiae cln2 rad14 strain, stronger effect = higher value
# Outline: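 Strain: cln2 rad14 yeast, altered in cell cycle control and DNA damage repair. Read-out: growth inhibition vs vehicle.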
# [10] = NCI Yeast Anticancer Drug Screen. Data for the bub3 strain (AID 167); conditions: S. cerevisiae bub3 mutant strain, stronger effect = higher value
# Outline: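 Readout: yeast growth inhibition, expressed relative to vehicle-only wells. The test organism is a mutant strain from a panel with lesions in DNA repair or checkpoint genes.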
# [11] = NCI Yeast Anticancer Drug Screen. Data for the wt2 strain (AID 169);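 further: 0% = growth of vehicle-treated yeast cultures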; conditions: S. cerevisiae wt2 strain growth inhibition, stronger effect = higher value
# Outline: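 Growth of compound-treated yeast is measured and expressed as inhibition relative to vehicle-only controls.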
# [12] = NCI Yeast Anticancer Drug Screen. Data for the mlh1 strain (AID 171);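 further: 0% = growth of vehicle-treated control cultures of the same strain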; conditions: S. cerevisiae mlh1 strain growth inhibition, stronger effect = higher value
# Outline: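 Test agents were incubated with yeast bearing a defined DNA damage repair or cell cycle control alteration; values are growth inhibition normalised to vehicle-treated cultures.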
# [13] = NCI Yeast Anticancer Drug Screen. Data for the sgs1 strain (AID 173);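 further: 0% = growth of vehicle-only control cultures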; conditions: S. cerevisiae sgs1 mutant, stronger effect = higher value
# Outline: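 Strain with an altered DNA repair or cell cycle pathway exposed to compound. Growth then measured. Value = inhibition versus vehicle control.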
# [14] = NCI Yeast Anticancer Drug Screen. Data for the mlh1 rad18 strain (AID 175); conditions: S. cerevisiae mlh1 rad18 strain growth inhibition, stronger effect = higher value
# Outline: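 A repair-deficient yeast strain is exposed to test compound, and growth is scored relative to vehicle-treated controls.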
# [15] = NCI Yeast Anticancer Drug Screen. Data for the rad18 strain (AID 177); conditions: S. cerevisiae rad18 mutant growth inhibition, stronger effect = higher value
# Outline: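 DNA-repair-defective yeast; compound treatment; growth inhibition scored against vehicle.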
# [16] = NCI Yeast Anticancer Drug Screen. Data for the rad52 strain (AID 147);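 further: 0% = growth of vehicle-treated control cultures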; conditions: S. cerevisiae rad52 mutant growth inhibition, stronger effect = higher value
# Outline: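 Growth of repair-deficient yeast cells was compared between compound-treated and vehicle-treated cultures to give percent inhibition.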
# [17] = at 5.0 µM (retest, dose inferred, filed as 0.5)
# [18] = at 50.0 µM (retest, dose inferred, filed as 5.0)
compound,measurement,setting,value
Nc1ccc(S(=O)(=O)Nc2nc3c(c(=O)[nH]2)CCCC3)cc1,growth inhibition,[1]; at 1.2 µM,5%
same,growth inhibition,[1]; at 3.7 µM,31%
same,growth inhibition,[1]; at 11.0 µM,93% (active)
same,growth inhibition,[1]; at 33.0 µM,99% (active)
same,growth inhibition,[1]; at 100.0 µM,100% (active)
same,growth inhibition,[2]; at 1.2 µM,12%
same,growth inhibition,[2]; at 3.7 µM,47%
same,growth inhibition,[2]; at 11.0 µM,80% (active)
same,growth inhibition,[2]; at 33.0 µM,99% (active)
same,growth inhibition,[2]; at 100.0 µM,99% (active)
same,growth inhibition,[3]; at 1.2 µM,2%
same,growth inhibition,[3]; at 3.7 µM,0%
same,growth inhibition,[3]; at 11.0 µM,50%
same,growth inhibition,[3]; at 33.0 µM,98% (active)
same,growth inhibition,[3]; at 100.0 µM,99% (active)
same,growth inhibition,[4]; at 1.2 µM,21%
same,growth inhibition,[4]; at 3.7 µM,22%
same,growth inhibition,[4]; [17],31%
same,growth inhibition,[4]; at 11.0 µM,93% (active)
same,growth inhibition,[4]; at 33.0 µM,99% (active)
same,growth inhibition,[4]; [18],98% (active)
same,growth inhibition,[4]; at 50.0 µM,99.5% (active)
same,growth inhibition,[4]; at 100.0 µM,99% (active)
same,growth inhibition,[5]; at 1.2 µM,0%
same,growth inhibition,[5]; at 3.7 µM,4%
same,growth inhibition,[5]; [17],28%
same,growth inhibition,[5]; at 11.0 µM,48%
same,growth inhibition,[5]; at 33.0 µM,99% (active)
same,growth inhibition,[5]; [18],99% (active)
same,growth inhibition,[5]; at 50.0 µM,99.5% (active)
same,growth inhibition,[5]; at 100.0 µM,99% (active)
same,growth inhibition,[6]; at 1.2 µM,19%
same,growth inhibition,[6]; at 3.7 µM,33%
same,growth inhibition,[6]; at 11.0 µM,94% (active)
same,growth inhibition,[6]; at 33.0 µM,100% (active)
same,growth inhibition,[6]; at 100.0 µM,100% (active)
same,growth inhibition,[7]; [17],44%
same,growth inhibition,[7]; [18],99% (active)
same,growth inhibition,[7]; at 50.0 µM,99.5% (active)
same,growth inhibition,[8]; at 1.2 µM,5%
same,growth inhibition,[8]; at 3.7 µM,5%
same,growth inhibition,[8]; at 11.0 µM,21%
same,growth inhibition,[8]; at 33.0 µM,99% (active)
same,growth inhibition,[8]; at 100.0 µM,99% (active)
same,growth inhibition,[9]; [17],8%
same,growth inhibition,[9]; [18],99% (active)
same,growth inhibition,[9]; at 50.0 µM,99.2% (active)
same,growth inhibition,[10]; at 1.2 µM,33%
same,growth inhibition,[10]; at 3.7 µM,40%
same,growth inhibition,[10]; [17],14%
same,growth inhibition,[10]; at 11.0 µM,92% (active)
same,growth inhibition,[10]; at 33.0 µM,99% (active)
same,growth inhibition,[10]; [18],98% (active)
same,growth inhibition,[10]; at 50.0 µM,99.3% (active)
same,growth inhibition,[10]; at 100.0 µM,99% (active)
same,growth inhibition,[11]; at 1.2 µM,29%
same,growth inhibition,[11]; at 3.7 µM,73% (active)
same,growth inhibition,[11]; at 11.0 µM,99% (active)
same,growth inhibition,[11]; at 33.0 µM,100% (active)
same,growth inhibition,[11]; at 100.0 µM,100% (active)
same,growth inhibition,[12]; at 1.2 µM,8%
same,growth inhibition,[12]; at 3.7 µM,20%
same,growth inhibition,[12]; at 11.0 µM,75% (active)
same,growth inhibition,[12]; at 33.0 µM,99% (active)
same,growth inhibition,[12]; at 100.0 µM,99% (active)
same,growth inhibition,[13]; at 1.2 µM,36%
same,growth inhibition,[13]; at 3.7 µM,47%
same,growth inhibition,[13]; at 11.0 µM,95% (active)
same,growth inhibition,[13]; at 33.0 µM,99% (active)
same,growth inhibition,[13]; at 100.0 µM,99% (active)
same,growth inhibition,[14]; [17],84% (active)
same,growth inhibition,[14]; [18],99% (active)
same,growth inhibition,[14]; at 50.0 µM,99.4% (active)
same,growth inhibition,[15]; at 1.2 µM,33%
same,growth inhibition,[15]; at 3.7 µM,48%
same,growth inhibition,[15]; at 11.0 µM,85% (active)
same,growth inhibition,[15]; at 33.0 µM,99% (active)
same,growth inhibition,[15]; at 100.0 µM,99% (active)
O=C1C(=C2CCCC2)CCC1CN1CCCCC1 (stereo unspecified),growth inhibition,[16]; at 1.2 µM,3%
same,growth inhibition,[16]; at 3.7 µM,16%
same,growth inhibition,[16]; at 11.0 µM,20%
same,growth inhibition,[16]; at 33.0 µM,64%
same,growth inhibition,[16]; at 100.0 µM,96% (active)
same,growth inhibition,[2]; at 1.2 µM,28%
same,growth inhibition,[2]; at 3.7 µM,36%
same,growth inhibition,[2]; at 11.0 µM,48%
same,growth inhibition,[2]; at 33.0 µM,80% (active)
same,growth inhibition,[2]; at 100.0 µM,94% (active)
same,growth inhibition,[3]; at 1.2 µM,-10%
same,growth inhibition,[3]; at 3.7 µM,5%
same,growth inhibition,[3]; at 11.0 µM,13%
same,growth inhibition,[3]; at 33.0 µM,54%
same,growth inhibition,[3]; at 100.0 µM,95% (active)
same,growth inhibition,[4]; at 1.2 µM,2%
same,growth inhibition,[4]; at 3.7 µM,8%
same,growth inhibition,[4]; [17],-3%
same,growth inhibition,[4]; at 11.0 µM,9%
same,growth inhibition,[4]; at 33.0 µM,60%
same,growth inhibition,[4]; [18],57%
same,growth inhibition,[4]; at 50.0 µM,76.3% (active)
same,growth inhibition,[4]; at 100.0 µM,95% (active)
same,growth inhibition,[5]; at 1.2 µM,-7%
same,growth inhibition,[5]; at 3.7 µM,-12%
same,growth inhibition,[5]; [17],6%
same,growth inhibition,[5]; at 11.0 µM,9%
same,growth inhibition,[5]; at 33.0 µM,70% (active)
same,growth inhibition,[5]; [18],60%
same,growth inhibition,[5]; at 50.0 µM,68.7%
same,growth inhibition,[5]; at 100.0 µM,96% (active)
same,growth inhibition,[6]; at 1.2 µM,10%
same,growth inhibition,[6]; at 3.7 µM,10%
same,growth inhibition,[6]; at 11.0 µM,29%
same,growth inhibition,[6]; at 33.0 µM,57%
same,growth inhibition,[6]; at 100.0 µM,94% (active)
same,growth inhibition,[7]; [17],9%
same,growth inhibition,[7]; [18],57%
same,growth inhibition,[7]; at 50.0 µM,58.9%
same,growth inhibition,[8]; at 1.2 µM,-16%
same,growth inhibition,[8]; at 3.7 µM,11%
same,growth inhibition,[8]; at 11.0 µM,-1%
same,growth inhibition,[8]; at 33.0 µM,40%
same,growth inhibition,[8]; at 100.0 µM,91% (active)
same,growth inhibition,[9]; [17],4%
same,growth inhibition,[9]; [18],14%
same,growth inhibition,[9]; at 50.0 µM,43.5%
same,growth inhibition,[10]; at 1.2 µM,8%
same,growth inhibition,[10]; at 3.7 µM,10%
same,growth inhibition,[10]; [17],-21%
same,growth inhibition,[10]; at 11.0 µM,18%
same,growth inhibition,[10]; at 33.0 µM,81% (active)
same,growth inhibition,[10]; [18],80% (active)
same,growth inhibition,[10]; at 50.0 µM,55.6%
same,growth inhibition,[10]; at 100.0 µM,97% (active)
same,growth inhibition,[11]; at 1.2 µM,-17%
same,growth inhibition,[11]; at 3.7 µM,2%
same,growth inhibition,[11]; at 11.0 µM,11%
same,growth inhibition,[11]; at 33.0 µM,68%
same,growth inhibition,[11]; at 100.0 µM,93% (active)
same,growth inhibition,[12]; at 1.2 µM,0%
same,growth inhibition,[12]; at 3.7 µM,0%
same,growth inhibition,[12]; at 11.0 µM,13%
same,growth inhibition,[12]; at 33.0 µM,84% (active)
same,growth inhibition,[12]; at 100.0 µM,97% (active)
same,growth inhibition,[13]; at 1.2 µM,34%
same,growth inhibition,[13]; at 3.7 µM,30%
same,growth inhibition,[13]; at 11.0 µM,63%
same,growth inhibition,[13]; at 33.0 µM,87% (active)
same,growth inhibition,[13]; at 100.0 µM,97% (active)
same,growth inhibition,[14]; [17],-29%
same,growth inhibition,[14]; [18],83% (active)
same,growth inhibition,[14]; at 50.0 µM,63.5%
same,growth inhibition,[15]; at 1.2 µM,8%
same,growth inhibition,[15]; at 3.7 µM,6%
same,growth inhibition,[15]; at 11.0 µM,27%
same,growth inhibition,[15]; at 33.0 µM,81% (active)
same,growth inhibition,[15]; at 100.0 µM,94% (active)

# Source: PubChem BioAssay (NCI)
